Screening results: PubChem, National Center for Advancing Translational Sciences (NCATS)
VACV mCherry inh – qHTS for Stage-Specific Inhibitors of Vaccinia Orthopoxvirus: mCherry Reporter Primary qHTS | Vaccinia virus mCherry reporter infection, fluorescence | Potency, µM (series often up to 36.5 µM), for inactives: at the top dose activity change, negative = inhibition, hits mostly inhibitors | actives 0.63% (n = 310,000) | AID 720579, 2013; calls by dose curve; tested in A549 cells; also: nearly all actives have a fitted effect of over 35% in size
AmpC inh no detg – qHTS Inhibitors of AmpC Beta-Lactamase (assay without detergent); AmpC nitrocefin hydrolysis, absorbance 480 nm, 0.0001% Triton; Potency, µM (doses to about 57.1 µM), without a hit: at the top dose activity change, negative = inhibition, actives largely listed as inhibitors; AID 485341, 2010; actives 0.52% (n = 330,000);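 also: plate controls were no compound for no effect and no enzyme for full effect; nearly all actives have a fitted effect of over 20% in size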
Target sequence (P00811 whole entry, looked up): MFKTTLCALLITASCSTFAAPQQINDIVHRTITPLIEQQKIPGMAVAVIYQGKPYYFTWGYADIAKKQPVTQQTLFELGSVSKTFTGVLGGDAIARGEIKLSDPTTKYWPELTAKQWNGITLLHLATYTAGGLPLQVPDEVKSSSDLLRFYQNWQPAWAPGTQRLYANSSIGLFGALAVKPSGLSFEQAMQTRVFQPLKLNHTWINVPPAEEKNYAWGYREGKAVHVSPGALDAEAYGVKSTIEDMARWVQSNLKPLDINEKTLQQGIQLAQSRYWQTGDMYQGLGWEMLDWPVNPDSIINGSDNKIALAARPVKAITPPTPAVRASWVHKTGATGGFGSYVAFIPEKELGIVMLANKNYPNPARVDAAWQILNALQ
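20 mM phosphate pH 7.0 + 0.01% (detergent screen) or 0.0001% Triton X-100; 5.3 nM AmpC reagent; cpd preinc 15 min RT; nitrocefin (800 uM stock) to start; A480 q20 s × 4 min; Activity was normalised to no-enzyme and no-compound control wells.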
Vaccinia Venus – qHTS for Stage-Specific Inhibitors of Vaccinia Orthopoxvirus: Venus Reporter Primary qHTS; Vaccinia virus Venus reporter expression, fluorescence; Potency, µM (series often up to 36.5 µM), without a hit: at the top dose activity change, negative = inhibition, most hits filed as inhibitors; actives 0.46% (n = 330,000); calls by dose curve; tested in A549 cells; also: nearly all actives have a fitted effect of over 30% in size
AmpC detergent – qHTS Inhibitors of AmpC Beta-Lactamase (assay with detergent); P00811; Potency, µM (series often up to 114 µM), inactives show at the highest dose activity change, negative = inhibition, actives largely listed as inhibitors; AmpC hydrolysis of nitrocefin, absorbance 480 nm, 0.01% Triton; actives 0.041% (n = 370,000);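 also: 0% = no-compound wells and -100% = no-enzyme wells; nearly all actives have a fitted effect of over 25% in size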
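AmpC (5.3 nM in the dispensed reagent) in 20 mM phosphate pH 7.0 with 0.01% (detergent screen) or 0.0001% Triton X-100 was preincubated with compounds for 15 min at room temperature. Nitrocefin was then added from an 800 uM solution, and hydrolysis was followed at 480 nm.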
The depositor's hits bear a star; i = inactive; ? = inconclusive; . = not tested or not shown; + = active, no number; [ ] = remark or other dose. Shown are actives, neighbours in structure and some others; about 1.1% of the full set was active somewhere. Unless noted, calls follow the shape of the dose curve; as a rule, active = well fitted curve in the direction sought with a large enough effect; inconclusive = small, poorly fitted or top-dose-only effect, or another doubt; inactive = no such curve, though single readings can be large; an effect the other way counts as inactive or inconclusive. Unless noted, % is scaled to controls: 0 for no effect and ±100 for the full control effect; potency is read from the fitted curve at half-maximal effect.

SMILES | VACV mCherry inh | AmpC inh no detg | Vaccinia Venus | AmpC detergent
COc1cc(NC(=O)C2CCC(CNc3c(N4CCCCC4)c(=O)c3=O)CC2)cc(OC)c1 (stereo unspecified) | -12% | 50µM* | -17% | ?
N[C@@H](CCC(=O)N[C@@H](CS)C(=O)NCC(=O)O)C(=O)O | -6% | . | -3% | .
Cc1c(C(=O)N(C)Cc2cscn2)sc2ncnc(NC[C@H]3CCc4ccccc4O3)c12 | 3% | . | -3% | .
N=c1ccn2c(n1)O[C@H]1[C@@H](CO)[C@H](O)O[C@H]12 | 0.45µM* | -14% | ? | -24%
Cc1c(C(=O)NC(C)(C)C)sc2ncnc(NCCN(C)C)c12 | -13% | . | -17% | .
O=C(c1c[nH]c(=O)n(-c2ccccc2)c1=O)N1CCc2ccccc21 | . | -19% | . | 0%
CCC(CC)C(=O)NCCc1cc2c(OC)ccc(OC)c2[nH]c1=O | . | -20% | ? | -1%
CC(NC(=O)c1ccco1)c1nnc2n1CCN(Cc1ccc(N(C)C)cc1)CC2 (stereo unspecified) | -12% | . | -6% | .
O=C(Nc1nccs1)[C@@H]1CC=C[C@@H]2CCN(Cc3ccc(Cl)c(Cl)c3)C(=O)[C@@H]21 | -21% | . | -18% | .
OC(c1ccc2c(c1)CN(Cc1c[nH]c3ccccc13)CCO2)c1ccccn1 (stereo unspecified) | -6% | . | -4% | .
C=C(C)COc1ccc(-c2[nH]ncc2Oc2ccccc2OC)c(O)c1 | ? | . | ? | -5%
CCOc1ccc(NCc2nnc(SCC(=O)Nc3nc(-c4ccccc4)cs3)n2-c2ccccc2)cc1 | 11µM* | -24% | ? | -13%
Cn1c(C2CCC2)nc2cc(C(=O)N3CCOc4ccccc4C3)cc(NC(=O)C3CCCO3)c21 (stereo unspecified) | -18% | . | -4% | .
O=C(Nc1nc(-c2ccccn2)cs1)Nc1ccc(F)cc1F | 4µM* | 87% | ? | 0%
Cc1cc2c(cc3c(SCc4cccc(F)c4)nnc(C)n32)o1 | -19% | . | -18% | 11%
C[N+](C)(CCOc1ccccc1)Cc1ccccc1 | i | . | -16% | .
O=C(Nc1ccccc1)Nc1nc(-c2ccccc2)cs1 | . | -32% | . | -7%
COc1ccc(Cl)cc1C(=O)NNC(=O)c1[nH]c(C)c(C(C)=O)c1C | i | 10µM* | -10% | .
Cc1ccc(C)c(N(CC(=O)N/N=C/c2ccc(-c3ccc([N+](=O)[O-])cc3)o2)S(=O)(=O)c2ccccc2)c1 | -17% | -22% | -18% | 0%
Cc1ccc(N/N=C(/Sc2nnnn2-c2ccccc2)C(=O)c2ccccc2)cc1 | -26% | 4µM* | -17% | 35µM*
C/C(=N\NC(=S)NCc1ccccc1)c1cccc(Br)c1 | -15% | -16%[2.29 µM] | -23% | 6%
O=C(CN1C(=O)NC2(CCCC2)C1=O)Nc1cc(C(F)(F)F)ccc1N1CCCCC1 | ? | 35µM* | -29% | ?
CCOC(=O)N1CCN(Cc2ccc3c(c2)CN(C(=O)c2ccc4ncccc4c2)CCO3)CC1 | -21% | . | -23% | .
Cc1nc2sccn2c1CN1Cc2ccccc2OC(c2ccccc2F)C1 (stereo unspecified) | -6% | . | 0% | .
COCc1nnc(SCC(=O)NC(C)c2ccccc2)n1-c1ccccc1 (stereo unspecified) | -13% | 0.4µM* | -5% | -2%
SMILES | VACV mCherry inh | AmpC inh no detg | Vaccinia Venus | AmpC detergent
C=CCC[C@H](Cc1ccc(F)cc1)C(=O)OC[C@@H](NC(=O)[C@@H](CC=C)CC(=O)N(CCO)Cc1ccccc1)C(C)(C)C | ? | 134% | 13µM* | .
C=CCOC(=O)/C(=C/c1cccc2ccccc12)NC(=O)c1ccccc1 | ? | 13µM* | -23% | ?
c1ccc(-c2cc(NCCN3CCCCC3)c3ccccc3n2)cc1 | ? | -3% | 11µM* | -1%
COC(=O)c1sccc1NC(=O)Nc1ccc(Cl)c(Cl)c1 | . | 0.16µM* | -20% | 3%
Cc1ccnc(NC(=O)C2CCC(CNc3c(N4CCCC4)c(=O)c3=O)CC2)c1 (stereo unspecified) | -7% | 2.2µM* | -22% | ?
O=C(NCCCN1CCOCC1)c1ccc(Br)cc1 | . | -15% | 9% | -8%
C=C(Br)COC(c1ccco1)[C@H](Cc1ccccc1)NC(=O)OC(C)(C)C (stereo partly specified) | -9% | . | -23% | .
COc1ccc(O)c(-c2cc(-c3cccc(Br)c3)n[nH]2)c1 | -6%[1.46 µM] | 2.2µM* | ? | -9%
Cc1cc(C)c2nc(NNC(=O)c3ccc(S(=O)(=O)N4CC(C)CC(C)C4)cc3)sc2c1 (stereo unspecified) | ? | -28% | ? | 0%
Cc1cccc(NC2=NC(C)(C)N=C(N)N2)c1 | ? | -18% | 1µM* | -5%
COc1ccccc1NS(=O)(=O)c1ccc(C(=O)N2CCCC(C(F)(F)F)C2)cc1 (stereo unspecified) | . | 47% | . | 0%
COc1cccc(/C=N/NC(=O)c2cc(-c3ccccn3)nc3ccccc23)c1O | 1µM* | ? | ? | -5%
Cc1cc2nc(NCCCO)n(CC(=O)c3cc(C(C)(C)C)c(O)c(C(C)(C)C)c3)c2cc1C | ? | 11% | 10µM* | -10%
O=C(Nc1ccn(CCCNCC(c2ccccc2)c2ccccc2)c(=O)n1)OCc1ccccc1 | 13µM* | . | 11µM* | .
CC(C)N1CCc2c(sc(NC(=O)C3CCCCC3)c2C(N)=O)C1 | ? | -15% | 13µM* | 5%
Cc1ccc(-n2cccc2/C=C2\C(=N)N3N=C(C(C)C)SC3=NC2=O)cc1 | . | 16µM* | . | ?
CCn1c(C)nc2cc(C(=O)N/N=C/c3cccc(O)c3O)ccc21 | 13µM* | -2% | ? | 5%
c1ccc(COc2ncnc3c2ncn3CCCNCC(c2ccccc2)c2ccccc2)cc1 | ? | . | 14µM* | .
CCc1ccc(CNCc2c(C(=O)O)n(Cc3ccc(C)cc3)c3cc(C)ccc23)cc1 | ? | . | ? | 3%
COc1ccccc1Nc1nnc(SCC(=O)Nc2nc(-c3ccc(F)cc3)cs2)s1 | i | 16µM* | ? | 0%
Cc1ccc(N(C(=O)CCl)C(C(=O)NC2CCCCC2)c2cccnc2)cc1C (stereo unspecified) | ? | 175% | 7.1µM* | -6%
Cc1nonc1CN(C)C(=O)C1CC12CCN(C(=O)/C=C/c1cccc(Cl)c1)CC2 (stereo unspecified) | 0% | . | -10% | .
CC1CCCC(NC(=S)Nc2ccc(SC(F)F)cc2)C1C (stereo unspecified) | ? | -40% | 11µM* | 4%
CCSc1nnc(NC(=O)C2CCCN(S(=O)(=O)c3cnc[nH]3)C2)s1 (stereo unspecified) | 3% | 45µM* | -4% | 8%
CN(C)c1ccc(/C=C/c2cc(/C=C/c3ccc(N(C)C)cc3)c3ccccc3n2)cc1 | -13% | . | 61% | .
COc1ccccc1NC(=O)CSc1n[nH]c(-c2ccccn2)n1 | ? | -32% | -29% | ?
